{
  "source": "PubChem BioAssay (Tox21)",
  "note": "Unmarked numbers belong to inactive results. Activity calls are given as the source filed them. Calls come from the whole dose curve; as a rule, active = well fitted activation curve with a large enough effect in the repeat runs; inconclusive = weak or mixed curves; inactive = flat fitted curve, though single readings scatter. % is set by controls: 0 for no effect and ±100 for the full control effect.",
  "data": [
    {"assay": "A CellTox Green Cytotoxicity Assay to monitor cytotoxicity in HEK293 cells - 0 hour (AID 1224869); note: nearly all actives have a fitted effect of over 50% in size", "conditions": "CellTox Green fluorescence; series mostly up to 76.8 µM; cytotoxicity: at the top concentration", "text": "National Center for Advancing Translational Sciences [NCATS]\nNIH Chemical Genomics Center [NCGC]\nU.S. Environmental Protection Agency [EPA]\nNational Institutes of Environmental Health Sciences [NIEHS]\nNational Toxicology Program [NTP]\nCell-based models are critical for drug discovery. Determining the natural cytotoxic effects resulting from test compounds is an essential research activity. A CellTox Green Cytotoxicity Assay to monitor cytotoxicity in real time of continues cell culture during 40 hours of the compound treatment was used to screen Tox21 10K library compounds in Hek293 cells. CellTox Green Cytotoxicity Assay is a nonlytic, homogeneous, biofluorescent method to measure cytotoxicity in cell culture after experimental manipulation. The assay system uses a proprietary asymmetric cyanine dye that is excluded from viable cells but preferentially stains the dead cell's DNA. […] Viable cells produce no appreciable increases in fluorescence. Therefore, the fluorescence signal produced by the binding interaction with dead cell DNA is proportional to cytotoxicity.\nThe mixture of Hek293 cell suspension and reagents were dispensed at 600cells/6 ul/well in 1536-well tissue culture treated black solid bottom plates using a Multidrop dispenser. After the assay plates were incubated at a 37 C/5% CO2 incubator for 5 hours, 23 nL of compounds dissolved in DMSO, positive and negative controls was transferred to the assay plate by a pintool work station. The plates were incubated at 37 C for 40 hours. The fluorescence intensity were measured at 0h, 8h, 16h, 24h, 32h and 40h time points using ViewLux plate reader during compound treatment.", "values": [
      {"smiles": "CO/C=C(/C(=O)OC)c1ccccc1COc1cccc(C(F)(F)F)n1", "cytotoxicity": "3.58%"},
      {"smiles": "Cl/C=C\\C[N+]12CN3CN(CN(C3)C1)C2", "cytotoxicity": "-0.613%"},
      {"smiles": "Nc1nc(N)nc(N)n1", "cytotoxicity": "0.0583%"},
      {"smiles": "CCOC(=O)C(Cl)C(C)=O", "note": "(stereo not given)", "cytotoxicity": "18%"},
      {"smiles": "CCCN(CCCl)c1c([N+](=O)[O-])cc(C(F)(F)F)cc1[N+](=O)[O-]", "cytotoxicity": "-13.1%"},
      {"smiles": "O=C=Nc1ccc(Cl)cc1", "cytotoxicity": "8.58%"},
      {"smiles": "CC(=O)[C@H]1CC[C@H]2[C@@H]3CC[C@H]4C[C@](C)(O)CC[C@]4(C)[C@H]3CC[C@]12C", "cytotoxicity": "5.62% [at 35.3 µM]"},
      {"smiles": "O=C1C(=O)c2cccc3cccc1c23", "cytotoxicity": "-0.0021%"},
      {"smiles": "O=C(O)c1ccccc1C(=O)Nc1cccc2ccccc12", "cytotoxicity": "4.17%"},
      {"smiles": "CC(Cl)Cl", "cytotoxicity": "1.38%"},
      {"smiles": "O=C1CN=C(c2ccccc2)c2cc(Cl)ccc2N1CC1CC1", "cytotoxicity": "5.77%"},
      {"smiles": "O=C1NCN(c2ccccc2)C12CCN(CCCOc1ccc(F)cc1)CC2", "cytotoxicity": "-1.41% [at 35.3 µM]"},
      {"smiles": "CCCCC(CC)COP(=O)(Oc1ccccc1)Oc1ccccc1", "note": "(stereo not given)", "cytotoxicity": "8.04%"},
      {"smiles": "O=C(N[C@H](c1ccccc1)[C@@H]1CN2CCC1CC2)c1c(Cl)ccc(C(F)(F)F)c1Cl", "cytotoxicity": "-3.57%"},
      {"smiles": "CC/C(=N\\OC/C=C/Cl)C1=C(O)CC(C2CCOCC2)CC1=O", "note": "(stereo not given)", "cytotoxicity": "4.75%"},
      {"smiles": "CCCCN(N=O)C(=N)N[N+](=O)[O-]", "cytotoxicity": "2.5%"},
      {"smiles": "c1ccc(CN2CCNCC2)cc1", "cytotoxicity": "-3.45% [at 200 µM]"},
      {"smiles": "O=C(OC1CCCCC1)c1ccccc1C(=O)OC1CCCCC1", "cytotoxicity": "2.14%"},
      {"smiles": "C/C=C/C=O", "cytotoxicity": "-4.84%"},
      {"smiles": "CCCC(=O)Cl", "cytotoxicity": "-0.362%"},
      {"smiles": "O=S(=O)(O)C(F)(F)C(F)(F)C(F)(F)C(F)(F)F", "cytotoxicity": "12.8%"},
      {"smiles": "O=C(O)C1(c2ccc3c(c2)OC[C@H](Cc2ccc(-c4ccccc4)cc2)[C@H]3O)CCCC1", "cytotoxicity": "2.93%"},
      {"smiles": "CCn1cc[n+](C)c1", "Potency": "inactive"},
      {"smiles": "O=C(NC(=O)c1c(F)cccc1F)Nc1cc(Cl)c(Oc2ncc(C(F)(F)F)cc2Cl)c(Cl)c1", "cytotoxicity": "6.02%"},
      {"smiles": "COC(=O)C(Br)CBr", "note": "(stereo not given)", "cytotoxicity": "0.461%"},
      {"smiles": "C[N+](C)(C)CCCl", "cytotoxicity": "-0.325%"},
      {"smiles": "ClCc1cccc(Cl)c1", "cytotoxicity": "-5.66% [at 35.3 µM]"},
      {"smiles": "CCBr", "cytotoxicity": "1.44%"},
      {"smiles": "c1cc2ccc3cccc4ccc(c1)c2c34", "cytotoxicity": "-2.34%"},
      {"smiles": "Clc1cc(Cl)c(Cl)c(Cl)c1", "cytotoxicity": "1.22%"},
      {"smiles": "COc1cc(CC(C)N)cc2c1OCO2", "note": "(stereo not given)", "cytotoxicity": "-6.32%"},
      {"smiles": "CS/C(C)=N/OC(=O)N(C)SN(C)C(=O)O/N=C(\\C)SC", "cytotoxicity": "0.0537%"},
      {"smiles": "II", "cytotoxicity": "0.328%"},
      {"smiles": "C[C@@H]1CC[C@H]2[C@@H](C)C(=O)O[C@@H]3O[C@@]4(C)CC[C@@H]1[C@]32OO4", "cytotoxicity": "-9.66% [at 35.3 µM]"},
      {"smiles": "CCCC(Cn1cncn1)c1ccc(Cl)cc1Cl", "note": "(stereo not given)", "cytotoxicity": "0.096%"},
      {"smiles": "Cl/C=C\\Cl", "cytotoxicity": "-6.04%"},
      {"smiles": "COP(=S)(Oc1cc(Cl)c(Br)cc1Cl)c1ccccc1", "note": "(stereo not given)", "cytotoxicity": "14.6%"},
      {"smiles": "O=C(NC(=O)c1c(F)cccc1F)Nc1ccc(OC(F)(F)C(F)OC(F)(F)F)c(Cl)c1", "note": "(stereo not given)", "cytotoxicity": "0.386% [at 35.3 µM]"},
      {"smiles": "Oc1ccc(Cl)c(Cl)c1Cl", "cytotoxicity": "-1.12%"},
      {"smiles": "CN1C(=O)NC(=O)C(C)(C2=CCCCC2)C1=O", "note": "(stereo not given)", "cytotoxicity": "-1.55% [at 35.3 µM]"}
    ]}
  ]
}
